Laboratory results published in PubChem BioAssay (Tox21).
Several values for one entry are separate records, joined by “and”; a condition that tells them apart may be missing. Identical values can stand only once. Results filed as inconclusive are left out. Activity calls are given as the source filed them. Unless noted, the call rests on the fitted dose curve; in most records, active means well fitted curve in the direction sought with a large enough effect in the repeat runs; inconclusive means weak or mixed curves; inactive means no such curve, though single readings can be large; an effect the other way counts as inactive or inconclusive.

What was measured:
[1] = target: Thyrotropin-releasing hormone receptor (Homo sapiens) (UniProt P34981); assay: qHTS assay to identify small molecule agonists of the thyrotropin-releasing hormone receptor (TRHR) signaling pathway (AID 1346891; calls by dose curve;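 further: HEK293 cells expressing TRHR with calcium dye readout; series mostly up to about 58 µM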)
Sequence of Thyrotropin-releasing hormone receptor (Homo sapiens) (P34981 whole entry, looked up): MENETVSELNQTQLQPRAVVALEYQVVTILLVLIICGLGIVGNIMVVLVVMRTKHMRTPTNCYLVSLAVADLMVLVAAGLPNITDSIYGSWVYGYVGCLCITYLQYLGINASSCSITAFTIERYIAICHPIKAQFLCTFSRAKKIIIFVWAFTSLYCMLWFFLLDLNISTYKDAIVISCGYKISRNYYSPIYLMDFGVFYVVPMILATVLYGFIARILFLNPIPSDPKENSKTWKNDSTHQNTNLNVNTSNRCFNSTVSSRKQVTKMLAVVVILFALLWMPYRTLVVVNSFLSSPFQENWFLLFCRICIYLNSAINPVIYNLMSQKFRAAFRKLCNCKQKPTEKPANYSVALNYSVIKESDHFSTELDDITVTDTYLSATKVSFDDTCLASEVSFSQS
In short: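 In 1536-format, 1500 TRHR-Hek293 cells per well grew 18 h, took up calcium dye for 2 h at 37 °C, received compound, and were read kinetically; 15-point titrations, triplicates.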

[2] = Human pregnane X receptor (PXR) small molecule agonists, qHTS cell viability counter screen (AID 1346977); further: nearly all actives have a fitted effect of over 50% in size; further: potency means the concentration at half of the fitted maximal effect
In short: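 Readout is CellTiter-Fluor fluorescence from PXR-Luc HepG2 cells. Plated cells rested 5hr, then were treated with compounds for 24hr at 37C and 5% CO2, with reagent present during the last hour.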

[3] = Caspase-3/7 induction in HepG2 cells by small molecules, qHTS assay (AID 1346978); further: nearly all actives have a fitted effect of over 15% in size
In short: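 Wild-type HepG2 cells (2,000/well) were settled 5 h at 37 C, 5% CO2, then exposed to compounds in DMSO for 17 h. Caspase-3/7 activity was read by luminescence 30 min after adding Caspase-Glo 3/7 reagent at room temperature.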

[4] = Caspase-3/7 induction in CHO-K1 cells by small molecules, qHTS cell viability counter screen (AID 1346979); further: nearly all actives have a fitted effect of over 35% in size; further: potency means the concentration at half of the fitted maximal effect
In short: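 To flag cytotoxic compounds, treated CHO-K1 wild-type cells were given CellTiter-Fluor at 16hr and read fluorescently after 1hr at 37C; the caspase-3/7 luminescence was measured in these same wells.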

[5] = Caspase-3/7 induction in CHO-K1 cells by small molecules, qHTS assay (AID 1346980); further: nearly all actives have a fitted effect of over 15% in size
In short: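 Wild-type cells were seeded at 1,500 per well and settled 5 hr at 37 C, 5% CO2, then exposed to DMSO-dissolved compounds for 17 hr. Caspase-Glo 3/7 reagent was added, and luminescence was read after 30min at room temperature.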

[6] = Caspase-3/7 induction in HepG2 cells by small molecules, qHTS cell viability counter screen (AID 1346981); further: nearly all actives have a fitted effect of over 30% in size; further: potency means the concentration at half of the fitted maximal effect
In short: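 Multiplexed with the caspase-3/7 assay: HepG2 cells, 16 hr compound treatment, CellTiter-Fluor viability detection by fluorescence.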

[7] = target: Nuclear receptor subfamily 1 group I member 2 (Homo sapiens) (UniProt O75469); assay: Human pregnane X receptor (PXR) small molecule agonists, qHTS assay (AID 1346982); further: nearly all actives have a fitted effect of over 35% in size; further: potency means the concentration at half of the fitted maximal effect
Sequence of Nuclear receptor subfamily 1 group I member 2 (Homo sapiens) (O75469 whole entry, looked up): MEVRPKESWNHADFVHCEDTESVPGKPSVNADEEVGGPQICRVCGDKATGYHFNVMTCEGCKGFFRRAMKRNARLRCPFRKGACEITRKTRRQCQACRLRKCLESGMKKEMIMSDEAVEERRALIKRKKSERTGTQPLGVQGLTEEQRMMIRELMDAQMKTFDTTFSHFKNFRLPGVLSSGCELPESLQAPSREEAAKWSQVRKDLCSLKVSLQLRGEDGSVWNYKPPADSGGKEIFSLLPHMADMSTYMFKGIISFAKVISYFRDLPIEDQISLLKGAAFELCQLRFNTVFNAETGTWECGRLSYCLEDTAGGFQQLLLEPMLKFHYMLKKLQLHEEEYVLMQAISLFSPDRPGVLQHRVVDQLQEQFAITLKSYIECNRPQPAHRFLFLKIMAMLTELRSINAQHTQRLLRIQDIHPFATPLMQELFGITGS
In short: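 We seeded PXR-Luc HepG2 cells in assay medium containing 5% charcoal-stripped FBS, added compounds 5 hr later, incubated 24 hr, and read luminescence with ONE-Glo reagent.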

[8] = target: Acetylcholinesterase (Homo sapiens) (UniProt P22303); assay: Acetylcholinesterase (AChE) small molecule antagonists: colormetric cell-based qHTS assay (AID 1347395; calls by dose curve; further: nearly all actives have a fitted effect of over 30% in size; further: potency means the concentration at half of the fitted maximal effect)
Sequence of Acetylcholinesterase (Homo sapiens) (P22303 whole entry, looked up): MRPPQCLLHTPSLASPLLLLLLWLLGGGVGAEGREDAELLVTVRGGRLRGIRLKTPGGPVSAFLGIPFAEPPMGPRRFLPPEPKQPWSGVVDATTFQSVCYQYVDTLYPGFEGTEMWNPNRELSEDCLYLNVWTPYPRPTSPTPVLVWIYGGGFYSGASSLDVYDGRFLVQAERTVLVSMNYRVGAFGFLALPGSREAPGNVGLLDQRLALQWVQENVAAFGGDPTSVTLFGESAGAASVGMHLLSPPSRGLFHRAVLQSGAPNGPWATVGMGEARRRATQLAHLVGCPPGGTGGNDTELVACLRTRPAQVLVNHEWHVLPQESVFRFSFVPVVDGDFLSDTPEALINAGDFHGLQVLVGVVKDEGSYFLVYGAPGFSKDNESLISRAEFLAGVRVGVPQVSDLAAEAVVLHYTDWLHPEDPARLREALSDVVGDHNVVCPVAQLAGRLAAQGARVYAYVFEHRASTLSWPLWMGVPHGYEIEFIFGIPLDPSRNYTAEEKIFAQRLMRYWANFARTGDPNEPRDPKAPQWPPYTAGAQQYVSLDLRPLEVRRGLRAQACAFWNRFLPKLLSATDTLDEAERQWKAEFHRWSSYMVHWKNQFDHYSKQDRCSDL
In short: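 Neuroblastoma line SH-SY5Y supplied the enzyme; cells were preincubated with compound for 30 min at 37 C and 5% CO2. Acetylthiocholine with DTNB was then added for 90 min at 37 C, and thiocholine was measured by colour.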

[9] = target: Nuclear receptor subfamily 1 group I member 2 (Rattus norvegicus) (UniProt Q9R1A7); assay: Rat pregnane X receptor (rPXR) activation by small molecules, qHTS assay (AID 1346983); details: rPXR luciferase reporter cells, One-Glo luminescence, 24 h; stronger effect = higher value; further: nearly all actives have a fitted effect of over 20% in size
Sequence of Nuclear receptor subfamily 1 group I member 2 (Rattus norvegicus) (Q9R1A7 whole entry, looked up): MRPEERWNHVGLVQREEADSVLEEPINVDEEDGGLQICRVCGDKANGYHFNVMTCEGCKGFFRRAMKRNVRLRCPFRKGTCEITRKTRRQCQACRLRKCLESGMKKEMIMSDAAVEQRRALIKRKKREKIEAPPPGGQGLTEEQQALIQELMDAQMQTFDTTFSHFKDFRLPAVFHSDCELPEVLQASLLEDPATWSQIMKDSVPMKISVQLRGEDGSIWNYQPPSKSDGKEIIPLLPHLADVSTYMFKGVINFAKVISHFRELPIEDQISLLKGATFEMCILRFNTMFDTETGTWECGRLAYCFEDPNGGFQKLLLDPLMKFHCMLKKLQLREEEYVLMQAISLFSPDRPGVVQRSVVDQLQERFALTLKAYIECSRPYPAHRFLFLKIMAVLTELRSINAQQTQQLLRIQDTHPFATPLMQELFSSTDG
In short: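 Cell-based rPXR luciferase reporter assay, 2,000 cells per well, rested 5hr at 37 C before compound addition in DMSO, then 24 hr at 37 C. One-Glo reagent was added and luminescence read after 30 min at room temperature.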

[10] = target: Nuclear receptor subfamily 1 group I member 2 (Homo sapiens) (UniProt O75469); assay: CYP3A4 induction through human pregnane X receptor (PXR) by small molecules, qHTS assay (AID 1346984); further: nearly all actives have a fitted effect of over 40% in size
In short: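 qHTS, concentration-response format: HepG2 DPX-2 line, PXR/CYP3A4-luc. Exposure 24 h, 37C. Substrate Luciferin-IPA 3uM final, 3 h. Detection One-Glo, 30 min RT.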
On the % scale 0 is the no-effect control and ±100 the full control effect.

CCC1(CC)C(=O)C=CNC1=O
inactive: outcome [1] | Potency [2] | outcome [3] | Potency [4] | outcome [5] | Potency [6] | Potency [7] | Potency [8]

O=C(Cl)OCc1ccccc1
inactive: outcome [1] | Potency [2] | outcome [3] | Potency [4] | outcome [5] | Potency [6] | Potency [7] | Potency [8]

CCCCCCC1CCOC1=O (stereo unspecified)
inactive: outcome [1] | Potency [2] | outcome [3] | Potency [4] | outcome [5] | Potency [6] | Potency [7] | Potency [8]

CN(CCO)CCO
inactive: outcome [1] | Potency [2] | outcome [3] | Potency [4] | outcome [5] | Potency [6] | Potency [7] | Potency [8]

COc1cccc(C=O)c1
inactive: outcome [1] | Potency [2] | outcome [3] | Potency [4] | outcome [5] | Potency [6] | Potency [7] | Potency [8]

O=C1CC(=O)NC(=O)N1
inactive: outcome [1] | Potency [2] | outcome [3] | Potency [4] | outcome [5] | Potency [6] | Potency [7] | Potency [8]

C=CCN1CC[C@]23CCCC[C@H]2[C@H]1Cc1ccc(O)cc13
inactive: outcome [1] | Potency [2] | outcome [3] | Potency [4] | outcome [5] | Potency [6] | max activation [9] -1.31%

O=C(Cl)C(Cl)Cl
inactive: outcome [1] | Potency [2] | outcome [3] | Potency [4] | outcome [5] | Potency [6] | Potency [7] | Potency [8]

CCN(CCO)CCn1c(Cc2ccccc2)nc2c1c(=O)n(C)c(=O)n2C
inactive: outcome [1] | Potency [2] | outcome [3] | Potency [4] | outcome [5] | Potency [6] | Potency [7] | Potency [8]

NCCOS(=O)(=O)O
inactive: outcome [1] | Potency [2] | outcome [3] | Potency [4] | outcome [5] | Potency [6] | Potency [7] | Potency [8]

O=C(O)c1c(Cl)ccc2cc(Cl)cnc12
inactive: outcome [1] | Potency [2] | outcome [3] | Potency [4] | outcome [5] | Potency [6] | Potency [7] | Potency [8]

CCCCS(=O)(=O)Cl
inactive: outcome [1] | Potency [2] | outcome [3] | Potency [4] | outcome [5] | Potency [6] | Potency [7] | Potency [8]

CCC(C)(C#N)N=NC(C)(C#N)CC (stereo unspecified)
inactive: outcome [1] | Potency [2] | outcome [3] | Potency [4] | outcome [5] | Potency [6] | Potency [7] | Potency [8]

O=S1(=O)OCCO1
inactive: outcome [1] | Potency [2] | outcome [3] | Potency [4] | outcome [5] | Potency [6] | Potency [7] | Potency [8]

CCOP(=S)(OCC)Oc1ccc(Cl)cc1Cl
inactive: outcome [1] | Potency [2] | outcome [3] | Potency [4] | outcome [5] | Potency [6] | Potency [7] | Potency [8]

CCSC(=O)Cl
inactive: outcome [1] | Potency [2] | outcome [3] | Potency [4] | outcome [5] | Potency [6] | Potency [7] | Potency [8]

Cc1ccc2cc(C)ccc2c1
inactive: outcome [1] | Potency [2] | outcome [3] | Potency [4] | outcome [5] | Potency [6] | Potency [7] | Potency [8]

O=C(Cl)CCl
inactive: outcome [1] | Potency [2] | outcome [3] | Potency [4] | outcome [5] | Potency [6] | Potency [7] | Potency [8]

ClCCCCCCCl
inactive: outcome [1] | Potency [2] | outcome [3] | Potency [4] | outcome [5] | Potency [6] | Potency [7] | Potency [8]

NCC1(CC(=O)O)CCCCC1
inactive: outcome [1] | Potency [2] | outcome [3] | Potency [4] | outcome [5] | Potency [6] | Potency [7] | Potency [8]

CCN(CCO)CCO
inactive: outcome [1] | Potency [2] | outcome [3] | Potency [4] | outcome [5] | Potency [6] | Potency [8]

C=C1C[C@@H]2[C@H](CC[C@]3(C)C(=O)CC[C@@H]23)[C@@]2(C)C=CC(=O)C=C12
inactive: outcome [1] | Potency [2] | outcome [3] | outcome [5] | Potency [6] | Potency [10] | Potency [8]
active: Potency [7] 26.6 µM

Cn1c(CCCC(=O)O)nc2cc(N(CCCl)CCCl)ccc21
inactive: outcome [1] | Potency [2] | outcome [3] | outcome [5] | Potency [6] | Potency [7] | max activation [9] -0.144% | Potency [10] | Potency [8]

Clc1ccc(C(Cl)(Cl)Cl)cn1
inactive: outcome [1] | Potency [2] | outcome [3] | outcome [5] | Potency [6] | Potency [7] | Potency [8]

CCOP(=S)(OCC)SCCl
inactive: outcome [1] | Potency [2] | outcome [3] | outcome [5] | Potency [6] | Potency [7] | Potency [8]

Cc1ccc(S(=O)(=O)N[C@@H](CCCCN)C(=O)CCl)cc1
inactive: outcome [1] | Potency [2] | outcome [3] | outcome [5] | Potency [6] | Potency [7] | max activation [9] -2.32% | Potency [10] | Potency [8]

CCCCCCCCSC(=O)Oc1cc(Cl)nnc1-c1ccccc1
inactive: outcome [1] | Potency [2] | outcome [3] | outcome [5] | Potency [6] | Potency [8]

N#CN=C1SCCN1Cc1ccc(Cl)nc1
inactive: outcome [1] | Potency [2] | outcome [3] | Potency [4] | outcome [5] | Potency [6]
active: Potency [8] 35.6 µM

NC1(c2ccccc2)CCCCC1
inactive: outcome [1] | outcome [3] | Potency [4] | outcome [5] | Potency [6] | Potency [7] | Potency [8]

CC1N=C(N)OC1c1ccccc1 (stereo unspecified)
inactive: outcome [1] | outcome [3] | Potency [4] | outcome [5] | Potency [6] | Potency [7] | Potency [8]

CON(C)C(=O)Nc1ccc(Br)c(Cl)c1
active: Potency [7] 27.3 µM
inactive: outcome [1] | Potency [2] | outcome [3] | outcome [5] | Potency [6] | Potency [8]

Clc1nc(Cl)nc(Nc2ccccc2Cl)n1
inactive: outcome [1] | Potency [2] | outcome [3] | Potency [4] | outcome [5] | Potency [6] | Potency [8]

CNC(=O)O/N=C(/CSC)C(C)(C)C
inactive: outcome [1] | Potency [2] | outcome [3] | Potency [4] | outcome [5] | Potency [6]
active: Potency [8] 1.59 µM

COC(=O)[C@@H](N)CCCN/C(N)=N/[N+](=O)[O-]
inactive: outcome [1] | Potency [2] | outcome [3] | Potency [4] | outcome [5] | Potency [6] | max activation [9] 0.511% | Potency [8]

Cc1ccc(-c2nc3ccc(C)cn3c2CC(=O)N(C)C)cc1
active: Potency [7] 23.7 µM
inactive: outcome [1] | Potency [2] | outcome [3] | Potency [4] | outcome [5] | max activation [9] 1.42% | Potency [10] | Potency [8]

C/C=C/CC#N
inactive: outcome [1] | Potency [2] | outcome [3] | Potency [4] | outcome [5] | Potency [6] | Potency [8]

c1cncc([C@@H]2CCCCN2)c1
active: Potency [7] 21.7 µM
inactive: outcome [1] | Potency [2] | outcome [3] | outcome [5] | Potency [6] | Potency [8]

COc1ccc(CN2CCNCC2)c(OC)c1OC
inactive: outcome [1] | Potency [2] | outcome [3] | outcome [5] | Potency [6] | Potency [8]

CCc1cc(OC)c(C[C@H](C)N)cc1OC
inactive: outcome [1] | outcome [3] | Potency [4] | outcome [5] | Potency [6] | Potency [7]

COC(=O)c1ccc(CBr)cc1
inactive: outcome [1] | Potency [2] | outcome [5] | Potency [6] | Potency [8]
active: Potency [7] 55.1 µM

C[C@H]1CCCC(=O)CCC/C=C/c2cc(O)cc(O)c2C(=O)O1
active: Potency [2] 52.5 µM | Potency [4] 46.8 µM and 22.4 µM | Potency [6] 46.8 µM and 22.4 µM
inactive: outcome [1] | outcome [3] | outcome [5] | Potency [8]

CCCC(C)C1(CC)C(=O)N=C(S)NC1=O (stereo unspecified)
inactive: outcome [1] | Potency [2] | outcome [3] | Potency [4] | outcome [5] | Potency [6] | max activation [9] -4.4%

CC(Cc1ccccc1)NCCn1cnc2c1c(=O)n(C)c(=O)n2C (stereo unspecified)
inactive: outcome [1] | Potency [2] | outcome [3] | outcome [5] | Potency [6] | Potency [7] | Potency [8]

CC(C)(C)c1cc(O)ccc1O
active: Potency [4] 43.3 µM and 61.1 µM
inactive: outcome [1] | Potency [2] | outcome [3] | outcome [5] | Potency [6] | max activation [9] -1.85%
